# In the supplement of paper PMC6555819:
# How the values were obtained:
# Experiment in all cases: PBM binding z-score (relative to random genomic background probes); higher = stronger binding; sequences stand for … in GC…GCGATTGACAGCGTAGAATGAAGG
# [1] = test system: RARb homodimer (NR concentration 270 nM)
# Procedure, shortened: (§1)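 Ligand-free nuclear receptor dimers were applied to custom Agilent 4×180K protein-binding microarrays whose double-stranded probes carried direct-repeat seeds, single-nucleotide variants, half-site ablations and random human genomic background sequences in 34-nt variable regions. Incubation lasted 1 h. Binding z-scores were computed against the random background probes from regression-normalized fluorescence.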
# [2] = test system: RARg:RXRa (NR concentration 270 nM, RXRa partner concentration 90 nM)
# Procedure, shortened: as §1
# [3] = test system: RARg homodimer (NR concentration 270 nM)
# Procedure, shortened: as §1
# [4] = test system: RXRa DBDmut IVT, anti-RXR (DBD mutation: RXRa K156A/R161A, NR concentration 90 nM)
# Procedure, shortened: as §1
# [5] = test system: RXRa homodimer (NR concentration 180 nM)
# Procedure, shortened: as §1
# [6] = test system: THRa:RXRa (NR concentration 90 nM, RXRa partner concentration 90 nM)
# Procedure, shortened: as §1
# [7] = test system: THRa homodimer (NR concentration 90 nM)
# Procedure, shortened: as §1
# [8] = test system: VDR:RXRa (NR concentration 270 nM, RXRa partner concentration 90 nM)
# Procedure, shortened: as §1
# [9] = test system: VDR homodimer (NR concentration 270 nM)
# Procedure, shortened: as §1
Sequence,PBM binding z-score [1],PBM binding z-score [2],PBM binding z-score [3],PBM binding z-score [4],PBM binding z-score [5],PBM binding z-score [6],PBM binding z-score [7],PBM binding z-score [8],PBM binding z-score [9]
CCGAGTAGGTTACGAGGGGACATTCAGTGCGAAT,1.22,1.25,1.25,0.594,0.907,4.11,0.165,2.82,1.46
CGTCAAAGTTCAACTAAGGTAACTTAAAGCACGC,4.27,5.75,6.52,4.71,4.83,5.38,1.52,4.76,4.08
ATCGGAAGGTCGAGGTGAGTATAGAGAAAGGGAA,2.14,2.38,2.75,0.14,2.25,2.28,0.964,1.31,0.543
CTATTTAGGTTAAGGGGGTCATTCAGTTTGAAAG,3.95,5.19,4.01,2.74,5.73,4.05,2.07,7.31,6.2
ATCGAAAGGTCGAAGGTGACTATACCCACCCGAA,2.48,4.16,3.63,1.17,4.99,2.33,0.209,2.9,0.592
CCTACTGGGCCAAAGGTCATTGACTCCAATGCTC,4.46,5.6,4.61,1.6,6.03,3.38,0.707,4.58,1.82
CGAACTAGGTCAAACGACAGTGAAAGGCGACGTA,2.49,4.21,4.7,1.76,3.32,2.29,0.23,1.43,0.347
CGTCCAAGGGCAATGCTAGGTCAGTGAAAGCATT,3.04,3.71,2.64,0.887,0.71,2.98,0.346,0.893,0.429
CTATGTAGGTTAAGGGGATCATTCAGTTTGAAAG,0.917,0.82,0.66,0.605,1.12,0.96,0.136,2.59,0.834
CGATGTAGGTTAAGGGGGTCATTCAGTTTGAAAG,3.87,5.19,4.02,2.93,5.85,3.81,2.8,7.68,6.65
ACTATCAGGCCAAGGGTCACTCAAGATTAGTCCG,3.89,4.3,3.73,1.23,4.05,3.35,0.937,3.13,1.45
CGAACTAGGTTACCAGGACAGTGAAGAGGTTGGA,1.01,0.707,1.05,0.48,0.367,1.62,0.878,-0.164,0.0565
CACACTAGGTCAAGAGGTCAAAGTCCGCTTCCCG,5.71,8.04,7.49,3.09,8.05,4.5,3.03,6.08,4.78
CTATGTAGGTTAAGGGGGTCATACAGTTTGAAAG,3.95,5.39,4.06,2.32,6.26,4,2,7.05,5.41
CGAACTAGGTCACTAGGACAGTGAAGAGGTTGGA,3.02,3.58,4.16,1.22,2.07,2.71,0.967,1.18,0.00359
TCGAGTAGGTTACGGGGGCATTTAGGGATGAAGA,2.32,3.47,2.58,2.03,2.73,4.01,1.4,3.96,3.52
ACTCGGAGGACAAAGGTGAGAGCTACGCCAGTGA,1.79,2.63,1.82,0.453,1.5,1.68,0.221,0.122,0.0446
ATACGTAGGTTAGGGTCATTCAGAAAGTAGGGAA,3.19,4.12,3.37,2.35,5.33,4.07,2.92,4.37,3.67
CGAACTAGGTCAAAGGACAGTTAAAGGCGACGTA,3.01,4.13,4.51,1.67,3.1,2.49,0.41,1.52,0.768
CCGAGTAGGTTACGATGGGGCATTCAGTGCGAAT,0.657,0.828,0.851,0.0778,0.63,1.08,-0.789,0.842,0.231
GGAACGAGGGCATTCGAGTTGATAGCATGGCGAT,0.687,0.932,1.3,3.13,0.756,3.03,-0.775,3.76,2.78
TAGCCTAGGTCAGATCGGGCCAGTCTACGCTATA,2.16,2.51,3.36,-0.601,1.31,4.1,-0.0683,0.668,-0.368
TCTCGGAGGACACGAAGGTCAAAGCTTTCCAGAG,4.15,4.3,4.3,1.15,3.26,3.4,1.44,3.87,2.67
GATTCAGGGTCAGCTAGAGGCCAGAGTATGGAAA,3.87,7,5.09,1.93,4.72,3.52,1.01,4.09,0.938
CTATCTAGGTTAAGGGGGTCATTCAGTTTGAAAG,3.94,5.18,4.36,2.55,5.74,3.91,2.14,7.51,7.21
TAGCCTAGGTCATTCAGGGGCTAGTATAGAAAGC,2.84,4.98,4.16,1.94,2.89,3.74,0.0111,2.8,0.805

Sequence,PBM binding z-score [1],PBM binding z-score [2],PBM binding z-score [3],PBM binding z-score [4],PBM binding z-score [5],PBM binding z-score [6],PBM binding z-score [7],PBM binding z-score [8],PBM binding z-score [9]
CGTCAAAGTTCAACTAAGTTAACGTAAAGCACGC,4.02,5.7,6.78,4.7,5.2,4.32,0.349,5.16,3.74
TCGAGTAGATTACGGGGGCATTCAGGGATGAAGA,1.26,1.41,0.834,1.65,1.35,3.66,0.874,2.83,3.02
CGAACTAGGTCACCAGGTCAGTGAAGAGGTTGGA,4.64,5.69,6.17,1.7,4.83,3.89,2.72,3.92,1.52
CCTTACGGGTCAGGAGGTTATAGCACGACGAGCG,3.15,4.9,4.22,-0.195,4.96,2.37,0.0139,3.14,0.418
CCGAGTAGGTTACGAGGGCGCATTCAGTGCGAAT,0.436,0.647,0.287,-0.122,0.655,0.838,-0.711,0.78,0.0173
CCTTACGGGTCTCTCCAGGTTATAGCATCGGAGT,0.324,0.139,0.231,-0.347,0.0573,3.09,0.346,0.117,0.105
CTATGTAGGTTAAGGGGGCCATTCAGTTTGAAAG,1.71,2.17,1.78,1.21,1.73,2.02,0.914,4.74,1.98
CGAACTAGGTCACCCGGACAGTGAAGAGGTTGGA,3.23,4.48,5.44,1.27,2.93,2.98,1.47,2.69,1.13
TCGAGTAGGTTACGGGGGCATTCAAGGATGAAGA,2.13,3.22,2.33,1.68,2.9,4.28,1.06,3.74,2.77
ATATGTAGGTGAAGGGTCATTCAGGTTGGTTCGC,3.76,4.77,3.15,2.06,5.6,3.55,1.35,5.46,4.34
CGAACTAGGTCACCAGGACACTGAAGAGGTTGGA,3.48,4.62,5.4,1.56,3.65,3.83,2.39,2.56,0.607
TCGAGTAGGTTACGGTGGCATTCAGGGATGAAGA,0.0468,0.487,0.23,-0.239,0.829,0.835,-0.365,0.16,-0.35
CGAACTAGGTAAAAGGACAGTGAAAGGCGACGTA,1.17,0.486,0.964,-0.478,0.114,0.444,-0.377,-0.189,-0.349
TTTCCAAGGTGAAAGGTCGTTGATGCACGCCTTG,2.58,4.16,1.99,0.408,5.33,3.76,1.38,,1.38
CAATCTAGGTCAAAGGTCAAAGTCGAGCCAACCA,5.31,8.93,7.21,2.92,10.3,4.99,2.3,6.74,2.73
CCTACAGGGCCAAGGTCATTGATCAGTCAAAGCA,3.47,3.94,3.71,1.5,3.32,3.46,1.93,3.39,2.91
CGTACTAGGTCACCAGGACAGTGAAGAGGTTGGA,3.24,4.42,5.34,1.55,3.04,3.22,1.88,1.93,0.631
CTATGTAGGTTAAGGGGGTCCTTCAGTTTGAAAG,1.5,1.79,1.26,0.924,1.49,2.17,0.899,3.98,1.49
CGAACTAGGTCACCAGGACAGTGCAGAGGTTGGA,3.73,4.5,5.27,1.53,3.58,3.36,2.27,2.28,0.862
CCTACTGGGCCAAAGGTCTTTGATTCCAATGCTC,0.557,0.154,0.0453,-0.198,0.321,0.0869,-0.594,-0.283,-0.573
TCTAGCAGGCCATAGGGTCACTCAAGAGGTACGG,3.27,3.6,2.95,0.333,3.87,3.25,1.93,2.62,1.64
GCTGCTAGGTCGACTGATGGTCAGCTAAAGCTCG,0.638,1.2,0.89,0.38,0.265,0.35,-0.82,-0.493,-1
ATCGAAAGGGCGTGAGGTGAGTATACAGAAAGGC,1.44,1.47,1.36,-0.0845,1.17,2.12,1.08,0.49,0.15
ATATGTAGGTTACATCCGGGTCTTTCAGGCTATG,1.01,1.09,1.02,0.936,0.924,1.62,0.947,1.06,0.214
AGTCAAAGTTCATCAAGGTAACGTAAGATATGCT,3.86,5.57,5.96,4.57,4.81,3.8,1.23,5.55,4.97
CGAACTAGGTCAAAGGACAGTGAGAGGCGACGTA,3.04,3.93,4.52,1.67,3.04,2.62,0.63,1.19,0.723
